# Source: PubChem (National Center for Advancing Translational Sciences (NCATS))
# D2 PAM-1 = positively modulates the human D2 dopamine receptor allosterically. P14416. HEK293 T-REx D2, calcium flux, EC20 dopamine potentiation. potentiation, % at 10 µM. actives 0.34% (n = 340,000);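 active means potentiation over 3 SD above the plate norm, cut at about 30% in these data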
# Target sequence (P14416 whole entry, looked up): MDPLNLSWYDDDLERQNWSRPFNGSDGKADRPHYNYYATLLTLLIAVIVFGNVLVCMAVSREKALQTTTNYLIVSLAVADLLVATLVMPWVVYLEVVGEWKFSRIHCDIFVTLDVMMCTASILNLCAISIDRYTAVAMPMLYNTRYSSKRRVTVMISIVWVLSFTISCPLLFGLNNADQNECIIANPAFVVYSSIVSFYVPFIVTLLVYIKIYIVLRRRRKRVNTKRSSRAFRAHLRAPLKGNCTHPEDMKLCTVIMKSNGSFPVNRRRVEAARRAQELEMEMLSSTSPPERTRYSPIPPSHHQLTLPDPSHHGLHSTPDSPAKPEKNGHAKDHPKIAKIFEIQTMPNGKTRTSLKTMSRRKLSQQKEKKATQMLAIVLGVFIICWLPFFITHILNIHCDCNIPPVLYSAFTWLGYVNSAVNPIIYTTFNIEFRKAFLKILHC
#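 Potentiation of an EC20 dopamine calcium response is measured in a force-coupled, tetracycline-inducible Hek293 Trex D2 line. Compound-only kinetic reads over 180 s flag agonists before dopamine addition.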
# D2 PAM-2 = positive allosteric modulators of human D2 dopamine receptor; P14416; DiscoveRx D2 beta-arrestin cells, luminescence, 90 min; 100% = 57 uM dopamine signal; potentiation, % (no concentration beside the values); actives 0.23% (n = 360,000); AID 624464; in the data active means potentiation above about 50%; inconclusive means mostly about 30% to 49%
#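 PathHunter beta-arrestin assay in DiscoveRx D2 cells. Compounds were added with an EC20 of dopamine (50 nM final) for 90 min at 37 deg C. Luminescence was read 1 h after detection reagent, with 57 uM dopamine as the EC100 control.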
# D2 antag = antagonists of human D2 dopamine receptor; actives 2% (n = 340,000); inhibition, % at 10 µM; HEK293 TREx D2 cells, calcium flux, dopamine EC80; P14416; AID 485344; in the data active means inhibition above about 30%; inactive means below that, where a call was filed
#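 Calcium mobilization kinetics were recorded at 1 s intervals in tetracycline-induced HEK293 T-REx D2 cells, first for 180 s after compound addition and then 180 s after EC80 dopamine.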
# Apoferritin bind = binds horse apoferritin like a general anesthetic; Potency, µM (top dose mostly 77.5 µM), most hits filed as inhibitors; AID 485281; actives 0.074% (n = 350,000); P02791; apoferritin/1-aminoanthracene competitive binding, fluorescence; active means well fitted inhibition curve with a large enough effect; inconclusive means small, poorly fitted or top-dose-only effect; inactive means no such curve, though single readings can be large or run the other way; further: nearly all actives have a fitted effect of over 20% in size
#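 Apoferritin-based anesthetic binding model; compound displacement of fluorescent 1-AMA measured as endpoint fluorescence after 10 minutes at room temperature, scaled to free-ligand and complex controls.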
# D2 ag-1 = activates the human D2 dopamine receptor. actives 0.53% (n = 340,000). HEK293 T-REx D2 cells, calcium flux agonist mode. activation, % at 2 µM. AID 485358;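 active means activation over 3 SD above normal in the single-dose calcium agonist read, cut at about 30% in these data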
#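 In this primary screen, compounds producing a positive calcium signal within 180 s of addition to tetracycline-induced, force-coupled HEK293 Trex D2 cells are flagged; cells are dye-loaded with a no-wash calcium kit beforehand.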
# D2 ag-2 = human D2 receptor agonism in beta-arrestin assay; DiscoveRx PathHunter D2 beta-arrestin, luminescence, 90 min; 100% = 57 uM dopamine signal; activation, % (no concentration beside the values); P14416; actives 0.084% (n = 360,000); in the data active means activation above about 40%; inconclusive means between about 15% and that limit
#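 DiscoveRx PathHunter D2 beta-arrestin cells (2,100/well) attached overnight, then compound-stimulated 90 min at 37 C in HBSS/10 mM HEPES/0.1% Tween-20 buffer; beta-galactosidase complementation read by luminescence after 1 h at ambient temperature. Dopamine 57 uM final (EC100) as control.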
# A number is an active result; i = inactive; ? = inconclusive; nt = no result given. In the library only some 2.5% were active in any assay of this set; here they are far more common.
SMILES,D2 PAM-1,D2 PAM-2,D2 antag,Apoferritin bind,D2 ag-1,D2 ag-2
COc1ccc(C(=O)NCc2cccnc2)cc1Br,i,i,i,i,i,i
COc1cc(CNc2ccc3[nH]c(=O)[nH]c3c2)cc(Br)c1OCC(=O)NC(C)(C)C,i,i,i,?,i,i
CC(=O)N1c2ccc(S(=O)(=O)N(C)CC(=O)NC3CCCC3)cc2CC1C (stereo unspecified),i,i,i,i,i,i
COc1ccccc1NC(=O)C(C)OC(=O)CCNS(=O)(=O)c1ccc(C)c(C)c1 (stereo unspecified),i,i,40,nt,i,i
COC(=O)c1cc(N=Nc2sc(N)nc2C)cc(C(=O)OC)c1,i,i,i,i,i,i
NC(=O)CC(NC(=O)Cc1cccc2ccccc12)c1ccc(NC2CCN(Cc3ccccc3)CC2)c([N+](=O)[O-])c1 (stereo unspecified),i,i,32,i,i,i
Clc1ccc(OCCCN2CCCC2)cc1Cl,i,i,i,i,i,i
N#Cc1ccccc1COC(=O)c1cc(=O)c2ccccc2o1,i,i,i,i,i,i
COC(=O)c1scc(-c2ccc(C)cc2)c1S(=O)(=O)Nc1cccc(Cl)c1C,i,nt,nt,i,i,nt
Nc1nc(-c2cccnc2)nc(N2CCCCC2)n1,i,i,i,i,i,i
CCC1CCCCN1S(=O)(=O)c1ccc(C(=O)N(CCCN(C)C)c2nc3cc4c(cc3s2)OCO4)cc1 (stereo unspecified),i,i,i,56µM,i,i
COc1ccc2c(CN3CCCC3)cc(=O)oc2c1,nt,i,nt,nt,nt,i
COc1ccccc1OCc1ccc(C(=O)N/N=C/c2ccco2)cc1,i,i,44,?,i,i
CC(C)=C1C2CCC1C(C(=O)NCCc1ccccc1)C2C(=O)O (stereo unspecified),i,i,i,i,39,i
COc1ccc(CCC(C)Nc2ccccc2F)cc1 (stereo unspecified),i,i,i,i,i,i
COc1cc2[nH]cc(C(=O)NCc3ccccc3)c(=O)c2cc1OC,i,i,i,i,i,i
COc1cccc(NC(=O)C2CCCN(S(=O)(=O)c3cccc4nsnc34)C2)c1 (stereo unspecified),i,i,i,i,i,i
CN(Cc1cn(C)nc1-c1ccccc1F)C1CCOC1 (stereo unspecified),i,i,i,i,i,i
O=C(OCc1nnc(-c2ccc([N+](=O)[O-])cc2)o1)C1CCN(C(=O)c2ccc(F)cc2)CC1,i,i,35,nt,i,i
CC(C)Cn1c(=S)[nH]c2cc(C(=O)O)ccc2c1=O,i,i,31,i,i,i
O=C(Nc1ccc(O)c2c(=O)cc(-c3ccccc3Cl)oc12)c1cccc(Cl)c1,i,i,i,i,i,i
O=C1NCCN1CCNS(=O)(=O)c1ccc(F)c(Cl)c1,i,i,i,i,i,i
OC(CN1CCN(c2cccc(Cl)c2)CC1)c1ccccc1 (stereo unspecified),i,i,52.8,i,i,i
CCCCc1ccc(NC(=S)NCCO)cc1,i,i,30.9,?,i,i
CC(=O)n1c2ccccc2c2nc(NC(C)C)sc21,i,67,i,i,i,i
SMILES,D2 PAM-1,D2 PAM-2,D2 antag,Apoferritin bind,D2 ag-1,D2 ag-2
O=[N+]([O-])c1ccc(S(=O)(=O)NCCN2CCOCC2)cc1,49,i,i,i,i,i
COc1ccc(OCCOC(=O)c2ccc(F)c(S(=O)(=O)N3CCOCC3)c2)cc1,i,i,49,nt,i,i
O=c1nc2ccccc2c2n1CC(CN1CCN(C(c3ccccc3)c3ccccc3)CC1)N2 (stereo unspecified),i,i,47,i,i,i
COCCNC(=O)CN1C(=O)COc2ccc(Cl)cc21,i,i,35,i,i,i
O=C(CCS(=O)(=O)c1ccc(Cl)cc1)Nc1ccccc1Br,i,i,i,i,i,i
C=CCn1c(O)c(N=NC(=S)Nc2ccccc2F)c2ccccc21,i,i,68,?,i,i
COc1cccc(C(=O)NCCC2=CCCCC2)c1,i,i,i,28.2µM,i,i
OC(COc1ccc(Cl)cc1)CN1CCN(c2cccc(Cl)c2)CC1 (stereo unspecified),i,i,72.7,i,i,i
